Consider 39 compounds from PubChem BioAssay (NCI).

Test [1] can be described thus: NCI Yeast Anticancer Drug Screen. Data for the rad50 strain (AID 155).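 Note: 0% = growth of vehicle-only cultures of the same strain.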 As to conditions: S. cerevisiae rad50 strain growth inhibition; at 50.0 µM; hits give high values. In outline: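 Inhibition values express reduced yeast growth in compound-treated cultures relative to vehicle-treated controls.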
Test [2] can be described thus: NCI Yeast Anticancer Drug Screen. Data for the mec2-1 strain (AID 157). Particulars: S. cerevisiae mec2-1 strain, at 50.0 µM, hits give high values. The method in brief: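 Strain: mec2-1 (DNA repair/cell cycle alteration). Compound exposure, then growth measured; inhibition expressed relative to vehicle.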
The nature of test [3]: NCI Yeast Anticancer Drug Screen. Data for the sgs1 mgt1 strain (AID 161).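 Note: 0% = growth of cultures given vehicle only.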 Particulars: S. cerevisiae sgs1 mgt1 strain, at 50.0 µM, hits give high values. The method in brief:
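Inhibition of yeast growth, normalised to vehicle-treated controls, is reported for a strain bearing genetic alterations in DNA damage repair.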

Test [4] can be described thus: NCI Yeast Anticancer Drug Screen. Data for the cln2 rad14 strain (AID 165).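 Note: 0% = growth equal to vehicle treated cultures.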 As to conditions: S. cerevisiae cln2 rad14 strain, at 50.0 µM, hits give high values. The method in brief: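 Compounds are applied to the cln2 rad14 yeast strain, and growth is then compared with that of vehicle-treated cultures to give inhibition.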
Test [5] can be described thus: NCI Yeast Anticancer Drug Screen. Data for the bub3 strain (AID 167). Particulars: S. cerevisiae bub3 mutant strain, at 50.0 µM, hits give high values. The method in brief: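 Steps: expose the mutant yeast strain to compound; grow alongside vehicle-treated cultures; measure growth; express inhibition against the vehicle cultures.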
A short description of test [6]: NCI Yeast Anticancer Drug Screen. Data for the mlh1 rad18 strain (AID 175). As to conditions: S. cerevisiae mlh1 rad18 strain growth inhibition; at 50.0 µM; hits give high values. The method in brief: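 Read-out is yeast growth inhibition, calculated against vehicle-only controls. The compound was applied to a strain engineered with DNA damage repair alterations.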

SMILES strings stand for the structures. This is part of a sample that, as a whole, favours compounds with a hit. Of some 79,000 tested, about 15% had one in any assay. Unmarked numbers belong to inactive results. Activity calls are given as the source filed them. Cut-off read from the data, not from the text of the source: active = growth inhibition above about 70%; inactive = the rest.

Turning to `O=C(NO)C(=O)Nc1ccc(Cl)cc1[N+](=O)[O-]`, the growth inhibition in test [1] was 47%; in test [2], 28.4%; in test [3], 36.5%; in test [4] it was 42%; in test [5], 49.1%; in test [6] it was 44.7%.
For the compound `CCOC(=O)C(N=Nc1ccc(S(N)(=O)=O)cc1)C(C)=O` (centres undefined), the growth inhibition in test [1] was -0.9%; in test [2] it was -15.1%; in test [3], -12.7%; in test [4], -4.25%; in test [5], -13.2%; in test [6], 16.1%.
As to `CC(=O)OC[C@@H](OC(C)=O)[C@@H](OC(C)=O)[C@H]1OC[C@@H]2C[C@H]([C@H]1OC(C)=O)N(Cc1ccccc1)O2`, the growth inhibition was -18.9% in test [1]; -13.8% in test [2]; -7.75% in test [3]; 4.25% in test [4]; -9.8% in test [5]; -0.3% in test [6].
Regarding `CC(NCc1c(O)ccc2c(-c3ccccc3)cc(=O)oc12)C(=O)O` (centres undefined), the growth inhibition in test [1] was -39.4%; in test [2], -19.1%; in test [3], -32.6%; in test [4] it was 4.35%; in test [5], -4.95%; in test [6], -14.8%.
For the compound `CC(=O)[C@H]1CC[C@H]2[C@@H]3CC=C4C=CCC[C@]4(C)[C@H]3CC[C@]12C`, the growth inhibition is -6.3% in test [1]; 1% in test [2]; -3.55% in test [3]; -58.5% in test [4]; 8.4% in test [5]; 6.7% in test [6].
On to `CN(C)C=Nc1ccn(CCO)c(=O)n1`, for which the growth inhibition in test [1] is 21.6%; in test [2] it was -16.9%; in test [3] it was 23.6%; in test [4], 19.1%; in test [5], 21.9%; in test [6] it was 33.2%.
Turning to `COC1OC(CO)C(O)C(O)C1Br` (centres undefined), the growth inhibition in test [1] is 19.8%; in test [2], 13.9%; in test [3], 13%; in test [4] it was 31.7%; in test [5] it was 23.8%; in test [6], 21.2%.
Consider `Cn1c(=O)c2[nH]c(C(=O)O)nc2n(C)c1=O`, for which the growth inhibition was 17.4% in test [1]; -2.35% in test [2]; 5.7% in test [3]; 9.35% in test [4]; -8.3% in test [5]; 9.85% in test [6].
Turning to `CC(CO)(CO)Nc1ncnc2ccccc12`, the growth inhibition in test [1] was -4.5%; in test [2], -12%; in test [3], -30.9%; in test [4], -26.4%; in test [5], -36.9%; in test [6], 9.7%.
For `CCc1ccccc1NC(=O)NCC(C)C`, the growth inhibition in test [1] is -7.65%; in test [2] it was -20.3%; in test [3] it was 5.85%; in test [4] it was -3.8%; in test [5], 2.7%; in test [6], -4.35%.
`CC(=O)Nc1cccc(/C=C/C=C/c2cccc([N+](=O)[O-])c2)c1`: the growth inhibition in test [1] was 89.3% (active); in test [2], 91.2% (active); in test [3], 93.5% (active); in test [4], 81.1% (active); in test [5] it was 91.3% (active); in test [6] it was 91.2% (active).
Take `CCOC(=O)C(Cc1c[nH]c2ccccc12)NCCN` (centres undefined): the growth inhibition in test [1] was -4.85%; in test [2], 4.8%; in test [3], -1.45%; in test [4], -9.95%; in test [5], -7.25%; in test [6], -3.8%.
Regarding `O=C(NC(COC(=O)c1ccccc1)COC(=O)c1ccccc1)c1ccccc1`, the growth inhibition in test [1] is 29.5%; in test [2], 7.85%; in test [3], 12.8%; in test [4], 12.8%; in test [5] it was -1.1%; in test [6], 9.95%.
For the compound `O=C(OCC1OCOC(COC(=O)c2ccccc2)C(OC(=O)c2ccccc2)C1OC(=O)c1ccccc1)c1ccccc1` (centres undefined), the growth inhibition in test [1] was 9.85%; in test [2], 8.35%; in test [3], -4.6%; in test [4], -13.8%; in test [5], -0.65%; in test [6], 19.6%.
With `NCCCc1ccc2c(c1)OCO2`, the growth inhibition in test [1] was 42.2%; in test [2] it was 6.45%; in test [3], 36%; in test [4], 47.7%; in test [5], 30.4%; in test [6], 50.5%.
Turning to `Oc1ccc2ccccc2c1C=Nc1ccc(SSc2ccc(N=Cc3c(O)ccc4ccccc34)cc2)cc1`, the growth inhibition is -6.6% in test [1]; -10.1% in test [2]; -19.6% in test [3]; -59.5% in test [4]; 0.9% in test [5]; -3.1% in test [6].
As for `CC(C)(N)COCOCC(C)(C)N`, the growth inhibition in test [1] is 6.8%; in test [2], -5.35%; in test [3], -1.15%; in test [4] it was 2.4%; in test [5], 5.8%; in test [6] it was 0%.
On to `Cc1ccnc(SCC(=O)O)n1`, for which the growth inhibition in test [1] was -4.35%; in test [2], -1.9%; in test [3], 5.45%; in test [4] it was 12.9%; in test [5] it was 10.6%; in test [6] it was 4.95%.
For `CCOc1ccc(Br)cc1/C=N\NC(=O)c1ccccc1N(C)C`, the growth inhibition in test [1] is -8.8%; in test [2], -11.6%; in test [3], -16.8%; in test [4], -23.6%; in test [5], -2.25%; in test [6], -11.2%.
In the case of `CC(C)=C/C(CC(O)(C(F)(F)F)C(F)(F)F)=N\O`, the growth inhibition in test [1] was -17.2%; in test [2] it was 4.45%; in test [3], -6.5%; in test [4], 18.4%; in test [5], -15.8%; in test [6], -13.3%.
Regarding `O=C1Cc2ccccc2NC(c2ccccc2)C1S(=O)(=O)c1ccccc1` (centres undefined), the growth inhibition in test [1] was 7.05%; in test [2] it was 4.35%; in test [3] it was 9.3%; in test [4], -2.15%; in test [5], -0.05%; in test [6], 19.6%.
In the case of `CCCCCCc1cn([C@H]2C[C@H](O)[C@@H](CO)O2)c(=O)[nH]c1=O`, the growth inhibition is -5.6% in test [1]; -5.4% in test [2]; 7.2% in test [3]; -12.8% in test [4]; 3% in test [5]; 9.15% in test [6].
In the case of `Cc1cc(N(CCC#N)S(=O)(=O)c2ccccc2)ccc1C=O`, the growth inhibition in test [1] is 25.9%; in test [2] it was -34.1%; in test [3] it was 13.9%; in test [4] it was -9.05%; in test [5] it was -9.15%; in test [6] it was -4.15%.
Take `CC1CCCCN1Cc1ccccc1COC(=O)c1ccc([N+](=O)[O-])cc1` (centres undefined): the growth inhibition is 10.6% in test [1]; -5.05% in test [2]; 4.8% in test [3]; -29.1% in test [4]; 4.05% in test [5]; 18.6% in test [6].
Regarding `CCNC(=O)c1csnn1`, the growth inhibition is -6.55% in test [1]; -5.6% in test [2]; -5.95% in test [3]; 12.5% in test [4]; -18.1% in test [5]; 2% in test [6].
Regarding `S=C(Nc1ccccc1)NC1SNC(=Nc2ccccc2)N1c1ccccc1` (centres undefined), the growth inhibition in test [1] is 98.2% (active); in test [2], 99.4% (active); in test [3], 98.8% (active); in test [4], 99.3% (active); in test [5], 99.3% (active); in test [6], 99% (active).
`CC(C)(C)C1=NC(S)NC(CCC(=O)Nc2ccccc2[N+](=O)[O-])=C1` (centres undefined): the growth inhibition in test [1] was 0.4%; in test [2] it was -8.85%; in test [3], -0.4%; in test [4], 14.2%; in test [5] it was 8.05%; in test [6], -7.4%.
In the case of `Cn1cc(C(C)(c2ccccc2)c2cn(C)c3ccccc23)c2ccccc21`, the growth inhibition is -13.8% in test [1]; -6% in test [2]; -4.25% in test [3]; -24.2% in test [4]; -5.6% in test [5]; -11% in test [6].
Turning to `CC(C)OC(=O)c1cccnc1`, the growth inhibition was 16.5% in test [1]; 2.2% in test [2]; 7.05% in test [3]; -39% in test [4]; -1.35% in test [5]; -2.45% in test [6].
Turning to `O=[N+]([O-])C(/C=C(\Cl)[N+](=O)[O-])=C(N1CCOCC1)N1CCOCC1`, the growth inhibition in test [1] is -4.7%; in test [2] it was -1.2%; in test [3] it was 24.9%; in test [4], -9.5%; in test [5], 13.9%; in test [6], 5.45%.
On to `O=C(Sc1ccccc1)C1OC1c1ccccc1` (centres undefined), for which the growth inhibition is 70.2% (active) in test [1]; 28.6% in test [2]; 22.6% in test [3]; 60.8% in test [4]; 63.1% in test [5]; 80.5% (active) in test [6].
Turning to `CNc1ccc(C(=O)O)cc1C(F)(F)F`, the growth inhibition in test [1] was -0.35%; in test [2], -1.45%; in test [3], -6%; in test [4] it was 0.65%; in test [5], -32.6%; in test [6], 8.85%.
Turning to `CC1(C)OC2CC(=O)OCC23C1CC(=O)C1(C)C3CCC2(C)C(c3ccoc3)OC(=O)C3OC321` (centres undefined), the growth inhibition was -7.65% in test [1]; 1.4% in test [2]; -0.55% in test [3]; 10.1% in test [4]; 8.7% in test [5]; 18.5% in test [6].
`COc1ccc(S(=O)(=O)O)cc1NS(=O)(=O)c1ccc(C)cc1`: the growth inhibition in test [1] was -1.05%; in test [2], 18.9%; in test [3] it was 15.9%; in test [4] it was -12.2%; in test [5] it was 0.05%; in test [6] it was -2.1%.
As for `Cc1ccc(S(=O)(=O)ON/N=c2\ccn(C)c3ccccc23)cc1`, the growth inhibition is 38.1% in test [1]; 12.6% in test [2]; 19.1% in test [3]; -4.85% in test [4]; 8.05% in test [5]; 16.6% in test [6].
Turning to `COC1=NS(=O)(=O)C2(O1)c1ccccc1-c1ccccc12`, the growth inhibition in test [1] was 15.2%; in test [2], 17.2%; in test [3], 11.4%; in test [4], 13.2%; in test [5], 25.8%; in test [6] it was 12.3%.
As to `Cc1c(-c2ccccc2)n[nH]c1-c1[nH]nc(-c2ccccc2)c1C`, the growth inhibition was -9.7% in test [1]; -16.9% in test [2]; -24.2% in test [3]; -15% in test [4]; -41.1% in test [5]; -19.1% in test [6].
Consider `CSc1nc2c(c(=O)n1C)N=C(c1ccccc1)[C@H](C(CC(=O)c1ccccc1)c1ccccc1)C(c1ccccc1)N2` (some centres undefined), for which the growth inhibition was 46.6% in test [1]; 43.9% in test [2]; 41.1% in test [3]; 24.2% in test [4]; 14.6% in test [5]; 11.8% in test [6].
As to `N#Cc1ccccc1C#N`, the growth inhibition was -0.8% in test [1]; -5% in test [2]; -7.7% in test [3]; -13.9% in test [4]; -4.7% in test [5]; -0.4% in test [6].
